Some test systems named below: TIE1; TLK1; TLK2; TNIK; TNK1; TNK2; TNNI3K; TRKB; TRPM6; TSSK1B; TSSK3; TTK; TXK; TYRO3; ULK1.
What all share (settings): concentration: 1 μM, replicates: in singlicate; n = 1
The next experiment deals with T1, TIE2.
T1 construct: gene TEK

A further experiment relates to T2, TRKA.
T2 construct: gene NTRK1

In a further experiment the test system is T3, TRKC.
T3 construct: gene NTRK3

Experiment [1] concerns TYK2(JH1domain-catalytic).
In experiment [2] the test system is TYK2(JH2domain-pseudokinase).

The structures appear in SMILES notation.
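Note: KINOMEscan kinase panel screen.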

In the case of `CCC(CC)(CC)n1cnc2c(N)ncnc21` [SKF-97620], the “%Inh” value in the experiment on TIE1 came to 21%; in the experiment on TIE2, 8%; in the experiment with TLK1, 27%; in the experiment with TLK2, 2%; in the experiment on TNIK it was 100%; in the experiment on TNK1, 6%. Moreover, the “%Inh” value was found to be 0% in the experiment on TNK2; 0% in the experiment on TNNI3K; 41% with TRKA; 26% in the experiment on TRKB; 37% in the experiment with TRKC; 58% with TRPM6. The “%Inh” value in the experiment with TSSK1B stood at 0%; in the experiment on TSSK3 it was 3%; in the experiment on TTK it was 0%; in the experiment on TXK it was 0%; in [1] it was 21%; in experiment [2], 41%. Also, the “%Inh” value in the experiment on TYRO3 is 12%; with ULK1, 31%.
On to `Cl.Cn1ccc(-c2cccc(Nc3ccnc4cc(-c5nccs5)ccc34)c2)n1` [GW525701], for which the “%Inh” value came out at 0% with TIE1; 0% with TIE2; 13% with TLK1; 3% in the experiment with TLK2; 50% in the experiment with TNIK; 0% with TNK1. The “%Inh” value in the experiment with TNK2 came to 33%; in the experiment on TNNI3K it was 0%; in the experiment with TRKA, 0%; in the experiment on TRKB, 60%; with TRKC, 43%; in the experiment with TRPM6 it was 0%. Besides, the “%Inh” value with TSSK1B turned out to be 3%; in the experiment with TSSK3 it was 6%; in the experiment with TTK, 0%; in the experiment with TXK, 14%; in experiment [1], 30%; in experiment [2], 49%. Moreover, the “%Inh” value in the experiment on TYRO3 and in the experiment with ULK1 was 0% in each case.
`Cc1ccc(C)c(NC(=O)NCCNc2ccnc(Nc3ccc(F)cc3)n2)c1` [GSK1379878]: the “%Inh” value in the experiment on TIE1 is 0%; in the experiment with TIE2, 0%; with TLK1 it was 1%; with TLK2 it was 0%; with TNIK it was 0%; with TNK1, 0%. The “%Inh” value was 9% in the experiment on TNK2; 0% in the experiment with TNNI3K; 10% in the experiment on TRKA; 0% in the experiment on TRKB; 15% with TRKC; 0% in the experiment on TRPM6. The “%Inh” value in the experiment on TSSK1B was found to be 0%; in the experiment with TSSK3, 22%; in the experiment with TTK, 0%; in the experiment on TXK it was 3%; in [1], 26%; in experiment [2] it was 6%. Further, the “%Inh” value with TYRO3 and in the experiment with ULK1 was 0% throughout.
`FC(F)(F)c1ccc(-c2nn3ncccc3c2-c2ccnc(Nc3cccc(C(F)(F)F)c3)n2)cc1` [GW828205]: the “%Inh” value amounted to 0% with TIE1; 52% with TIE2; 0% with TLK1; 8% with TLK2; 0% with TNIK; 0% in the experiment with TNK1. Further, the “%Inh” value with TNK2, in the experiment with TNNI3K, with TRKA, in the experiment on TRKB, with TRKC and in the experiment on TRPM6 was 0% each time. Moreover, the “%Inh” value in the experiment with TSSK1B was determined as 0%; in the experiment with TSSK3 it was 0%; in the experiment with TTK it was 0%; in the experiment with TXK, 3%; in experiment [1], 0%; in experiment [2], 0%. Also, the “%Inh” value with TYRO3 and in the experiment with ULK1 was 0% in each case.
`CN1CCC(n2cnc(-c3ccc(F)cc3)c2-c2ccnc(NC3CCNCC3)n2)CC1` [SB-229482]: the “%Inh” value was determined as 0% in the experiment on TIE1; 0% in the experiment on TIE2; 11% in the experiment with TLK1; 0% in the experiment with TLK2; 1% in the experiment on TNIK; 16% with TNK1. The “%Inh” value in the experiment on TNK2 is on record as 0%; with TNNI3K, 0%; in the experiment on TRKA it was 17%; in the experiment on TRKB, 26%; in the experiment on TRKC it was 9%; in the experiment on TRPM6 it was 0%. Besides, the “%Inh” value with TSSK1B stood at 0%; with TSSK3, 43%; with TTK it was 0%; in the experiment with TXK it was 0%; in [1] it was 25%; in experiment [2], 34%. Further, the “%Inh” value with TYRO3 and in the experiment with ULK1 was 0% each time.
Consider `Cc1cc(N2CCC(NS(=O)(=O)c3ccc(F)cc3)CC2)nc(Nc2cccc(C#N)c2)n1.O=C(O)C(F)(F)F` [GSK1653537], for which the “%Inh” value in the experiment with TIE1 worked out at 3%; with TIE2, 0%; in the experiment on TLK1, 5%; in the experiment with TLK2, 0%; in the experiment on TNIK, 0%; in the experiment with TNK1 it was 0%. Moreover, the “%Inh” value is on record as 11% in the experiment on TNK2; 0% in the experiment with TNNI3K; 0% in the experiment with TRKA; 0% in the experiment with TRKB; 0% in the experiment on TRKC; 0% in the experiment with TRPM6. The “%Inh” value in the experiment with TSSK1B is 27%; with TSSK3, 8%; in the experiment with TTK it was 1%; in the experiment with TXK, 0%; in experiment [1], 0%; in experiment [2], 2%. Moreover, the “%Inh” value in the experiment on TYRO3 and with ULK1 was 0% each time.
Regarding `Nc1n[nH]c2nnc(-c3ccccc3)cc12` [SB-517389], the “%Inh” value in the experiment on TIE1 is 0%; in the experiment with TIE2, 0%; with TLK1, 15%; in the experiment with TLK2, 0%; with TNIK, 0%; in the experiment on TNK1, 0%. The “%Inh” value came to 20% with TNK2; 13% in the experiment on TNNI3K; 0% in the experiment with TRKA; 0% in the experiment with TRKB; 0% in the experiment with TRKC; 35% with TRPM6. Moreover, the “%Inh” value in the experiment on TSSK1B is 9%; in the experiment on TSSK3, 100%; in the experiment on TTK, 0%; with TXK it was 25%; in [1], 36%; in experiment [2], 79%. Moreover, the “%Inh” value is 0% with TYRO3 and 20% in the experiment on ULK1.
As for `Nc1nc(-c2ccc3c(N)n[nH]c3c2)cc(N2CCCCC2)n1` [GSK2228768], the “%Inh” value in the experiment on TIE1 is given as 6%; with TIE2 it was 0%; in the experiment on TLK1, 0%; in the experiment with TLK2, 0%; in the experiment on TNIK, 0%; in the experiment with TNK1 it was 0%. For the same compound, the “%Inh” value in the experiment with TNK2 worked out at 13%; with TNNI3K, 0%; in the experiment with TRKA, 0%; in the experiment on TRKB, 0%; in the experiment on TRKC, 0%; in the experiment with TRPM6 it was 10%. Besides, the “%Inh” value is on record as 0% in the experiment on TSSK1B; 3% in the experiment on TSSK3; 0% in the experiment on TTK; 0% in the experiment on TXK; 0% in experiment [1]; 5% in experiment [2]. Also, the “%Inh” value turned out to be 0% with TYRO3 and 10% in the experiment on ULK1.
Turning to `Cn1ccc2ncnc(Oc3ccc(NC(=O)Nc4cccnc4)c(Cl)c3)c21`, the “%Inh” value stood at 18% in the experiment on TIE1; 0% in the experiment on TIE2; 13% with TLK1; 0% in the experiment on TLK2; 1% with TNIK; 0% in the experiment on TNK1. Also, the “%Inh” value with TNK2, in the experiment on TNNI3K, with TRKA, with TRKB, with TRKC and in the experiment on TRPM6 was 0% in each case. Also, the “%Inh” value in the experiment on TSSK1B worked out at 0%; with TSSK3, 2%; in the experiment with TTK it was 1%; in the experiment with TXK, 0%; in experiment [1] it was 0%; in experiment [2], 0%. The “%Inh” value in the experiment with TYRO3 and in the experiment with ULK1 was 0% throughout.
Consider `COc1ccc(NC(=O)c2ccc(-c3cc(-c4nnc(C)o4)ccc3C)cc2)cc1` [GW595885], for which the “%Inh” value in the experiment on TIE1 is 14%; in the experiment on TIE2, 0%; with TLK1, 0%; in the experiment with TLK2, 0%; in the experiment on TNIK, 0%; with TNK1, 0%. Further, the “%Inh” value in the experiment with TNK2 is 21%; in the experiment with TNNI3K it was 0%; in the experiment on TRKA, 0%; in the experiment on TRKB, 17%; in the experiment with TRKC, 20%; with TRPM6, 0%. In addition, the “%Inh” value came to 12% in the experiment on TSSK1B; 44% in the experiment with TSSK3; 11% with TTK; 0% with TXK; 12% in experiment [1]; 22% in [2]. The results for the “%Inh” value with TYRO3 and in the experiment with ULK1 were 3% and 6%, respectively.

Values taken from paper PMC5540273 (PLoS ONE, 2017).
